What all share (assay): DAPPL (digital affinity profiling via proximity ligation, sequencing); 10 mM Tris-HCl pH 7.5, 50 mM NaCl, 1 mM DTT, 4% glycerol, room temperature, 30 min; GST-TFs on glutathione beads, 16-mer random dsDNA library, 0.1% formaldehyde crosslink after washing; high values mean tight binding
Holding throughout (details): protein: recombinant; tags: N-terminal GST; dsDNA, one strand shown

One assay concerns the target T1, ERF (Homo sapiens, UniProt P50548 1-548).
T1 sequence: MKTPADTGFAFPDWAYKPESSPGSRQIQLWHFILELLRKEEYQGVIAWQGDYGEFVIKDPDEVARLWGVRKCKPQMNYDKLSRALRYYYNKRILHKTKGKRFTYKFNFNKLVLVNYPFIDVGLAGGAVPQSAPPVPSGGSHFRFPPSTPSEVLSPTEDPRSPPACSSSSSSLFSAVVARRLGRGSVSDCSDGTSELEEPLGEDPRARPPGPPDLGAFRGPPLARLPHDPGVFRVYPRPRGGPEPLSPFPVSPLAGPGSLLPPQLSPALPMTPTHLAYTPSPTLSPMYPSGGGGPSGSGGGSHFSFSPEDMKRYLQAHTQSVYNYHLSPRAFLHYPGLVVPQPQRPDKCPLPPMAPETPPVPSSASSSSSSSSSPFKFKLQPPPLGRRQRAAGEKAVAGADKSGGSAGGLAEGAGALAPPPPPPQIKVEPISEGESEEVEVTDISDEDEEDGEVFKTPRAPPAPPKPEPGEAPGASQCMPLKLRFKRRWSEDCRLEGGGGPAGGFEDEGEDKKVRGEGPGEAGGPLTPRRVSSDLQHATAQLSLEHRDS
The procedure, abridged:
(§1)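 Beads coated with glutathione captured GST-fused human transcription factors that had been expressed in yeast, and the factors were then given DNA barcodes and pooled with a tag-only sample. The pools were incubated with 200 nmole of a random double-stranded 16-mer DNA library in Tris/NaCl/DTT/glycerol buffer for 30 min at room temperature, washed, crosslinked with 0.1% formaldehyde and proximity-ligated with BsaI/T4 ligase at 37 °C for 1 h. PCR amplification and Illumina NextSeq500 sequencing came last. Binding signal is each hexamer's read frequency for a factor divided by its frequency for the tag-only sample.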

In another assay the target is T2, ETV3L (Homo sapiens, UniProt Q6ZN32 1-361).
T2 sequence: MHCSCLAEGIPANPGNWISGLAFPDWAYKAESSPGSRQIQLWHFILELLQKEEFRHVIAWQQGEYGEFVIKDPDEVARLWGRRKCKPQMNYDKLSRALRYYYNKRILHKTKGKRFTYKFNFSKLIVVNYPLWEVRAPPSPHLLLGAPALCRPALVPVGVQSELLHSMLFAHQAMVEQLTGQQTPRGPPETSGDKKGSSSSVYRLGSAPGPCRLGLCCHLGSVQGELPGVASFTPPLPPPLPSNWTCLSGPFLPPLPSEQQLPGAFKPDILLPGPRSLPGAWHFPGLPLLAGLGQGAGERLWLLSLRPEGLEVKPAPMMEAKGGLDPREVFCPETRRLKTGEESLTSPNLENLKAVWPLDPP
The gist of the method:
as §1

In another assay the target is T3, ETS2 (Homo sapiens, UniProt P15036 1-469).
T3 sequence: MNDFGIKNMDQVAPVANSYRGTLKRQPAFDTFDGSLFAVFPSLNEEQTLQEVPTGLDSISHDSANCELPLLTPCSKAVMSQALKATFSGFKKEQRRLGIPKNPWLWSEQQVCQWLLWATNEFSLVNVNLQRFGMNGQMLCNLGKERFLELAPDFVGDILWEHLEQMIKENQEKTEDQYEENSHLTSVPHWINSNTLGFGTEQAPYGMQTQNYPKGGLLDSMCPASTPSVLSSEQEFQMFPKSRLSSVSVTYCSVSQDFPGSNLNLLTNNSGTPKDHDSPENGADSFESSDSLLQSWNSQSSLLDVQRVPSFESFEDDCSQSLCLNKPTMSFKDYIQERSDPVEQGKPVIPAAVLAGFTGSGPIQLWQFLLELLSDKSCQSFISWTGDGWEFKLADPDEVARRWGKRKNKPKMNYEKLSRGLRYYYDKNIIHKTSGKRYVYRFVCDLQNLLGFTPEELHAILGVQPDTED
The procedure, abridged:
as §1

Another assay addresses T4, SPDEF (Homo sapiens, UniProt O95238 1-335).
T4 sequence: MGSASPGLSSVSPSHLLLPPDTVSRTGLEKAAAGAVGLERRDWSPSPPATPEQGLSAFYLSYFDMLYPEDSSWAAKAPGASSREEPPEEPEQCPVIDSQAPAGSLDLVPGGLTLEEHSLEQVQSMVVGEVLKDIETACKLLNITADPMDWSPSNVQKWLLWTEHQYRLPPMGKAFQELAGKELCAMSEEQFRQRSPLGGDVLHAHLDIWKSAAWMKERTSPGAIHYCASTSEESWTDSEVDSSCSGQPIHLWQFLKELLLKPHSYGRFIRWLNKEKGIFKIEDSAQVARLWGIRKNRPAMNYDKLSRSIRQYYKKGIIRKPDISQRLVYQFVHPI
The procedure, abridged:
as §1

The target of another assay is T5, ETV7 (Homo sapiens, UniProt Q9Y603 1-341).
T5 sequence: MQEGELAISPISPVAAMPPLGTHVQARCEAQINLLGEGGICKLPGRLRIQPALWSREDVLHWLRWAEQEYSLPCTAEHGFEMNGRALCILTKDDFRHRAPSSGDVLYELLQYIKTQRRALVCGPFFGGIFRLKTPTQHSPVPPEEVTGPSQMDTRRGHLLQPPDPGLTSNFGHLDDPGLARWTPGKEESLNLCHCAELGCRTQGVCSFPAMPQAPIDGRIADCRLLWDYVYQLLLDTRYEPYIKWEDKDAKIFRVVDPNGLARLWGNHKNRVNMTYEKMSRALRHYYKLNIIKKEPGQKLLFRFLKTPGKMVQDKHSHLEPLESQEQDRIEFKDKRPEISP
The gist of the method: as §1

The target in the next assay is T6, ELF5 (Homo sapiens, UniProt Q9UKW6-2 1-255).
T6 sequence: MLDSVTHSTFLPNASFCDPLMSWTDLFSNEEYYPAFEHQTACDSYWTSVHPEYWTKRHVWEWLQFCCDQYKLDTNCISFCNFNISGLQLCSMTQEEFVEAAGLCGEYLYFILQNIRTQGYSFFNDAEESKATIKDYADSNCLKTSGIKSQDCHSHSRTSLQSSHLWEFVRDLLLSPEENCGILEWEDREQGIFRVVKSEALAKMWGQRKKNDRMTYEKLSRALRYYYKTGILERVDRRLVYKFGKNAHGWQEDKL
The gist of the method: as §1

In another assay the target is T7, ETV3 (Homo sapiens, UniProt P41162-2 1-143).
T7 sequence: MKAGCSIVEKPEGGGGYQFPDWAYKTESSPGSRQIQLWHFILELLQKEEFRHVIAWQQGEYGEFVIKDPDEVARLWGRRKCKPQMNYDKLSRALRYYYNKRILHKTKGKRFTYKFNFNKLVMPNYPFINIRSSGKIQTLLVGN
The gist of the method:
as §1

In the next assay the target is ETV6 (Homo sapiens, UniProt P41212 1-452). The procedure, abridged: as §1
Chain of ETV6 (P41212 whole entry): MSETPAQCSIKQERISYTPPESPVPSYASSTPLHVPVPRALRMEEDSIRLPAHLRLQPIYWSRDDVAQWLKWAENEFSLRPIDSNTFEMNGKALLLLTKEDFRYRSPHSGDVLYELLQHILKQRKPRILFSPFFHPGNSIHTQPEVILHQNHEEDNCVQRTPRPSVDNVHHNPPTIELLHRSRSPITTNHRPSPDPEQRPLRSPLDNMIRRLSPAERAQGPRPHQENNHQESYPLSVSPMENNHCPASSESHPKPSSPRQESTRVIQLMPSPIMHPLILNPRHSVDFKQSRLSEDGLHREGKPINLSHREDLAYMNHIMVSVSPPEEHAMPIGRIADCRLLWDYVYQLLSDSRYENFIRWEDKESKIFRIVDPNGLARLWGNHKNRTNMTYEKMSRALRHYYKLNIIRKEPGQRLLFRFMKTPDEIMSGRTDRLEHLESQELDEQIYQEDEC

Consider TACAAT, for which the binding signal with ERF was 1.31 fold enrichment (6-mer frequency, TF over GST control); with ETV3L it was 1.25 fold enrichment (6-mer frequency, TF over GST control); with ETS2, 1.34 fold enrichment (6-mer frequency, TF over GST control); with SPDEF it was 1.28 fold enrichment (6-mer frequency, TF over GST control); with ETV7, 1.24 fold enrichment (6-mer frequency, TF over GST control); with ELF5 it was 1.24 fold enrichment (6-mer frequency, TF over GST control). In addition, the binding signal is 1.28 fold enrichment (6-mer frequency, TF over GST control) with ETV3 and 1.26 fold enrichment (6-mer frequency, TF over GST control) with ETV6.

CTCTAA: the binding signal with ERF was 1.44 fold enrichment (6-mer frequency, TF over GST control); with ETV3L, 1.37 fold enrichment (6-mer frequency, TF over GST control); in the assay with ETS2, 1.32 fold enrichment (6-mer frequency, TF over GST control); in the assay with SPDEF it was 1.19 fold enrichment (6-mer frequency, TF over GST control); in the assay with ETV7, 1.27 fold enrichment (6-mer frequency, TF over GST control); with ELF5 it was 1.34 fold enrichment (6-mer frequency, TF over GST control). In addition, the binding signal with ETV3 was 1.24 fold enrichment (6-mer frequency, TF over GST control); with ETV6, 1.26 fold enrichment (6-mer frequency, TF over GST control).

Take TTACCG: the binding signal with ERF is 1.05 fold enrichment (6-mer frequency, TF over GST control); with ETV3L, 1.03 fold enrichment (6-mer frequency, TF over GST control); with ETS2 it was 1.19 fold enrichment (6-mer frequency, TF over GST control); in the assay with SPDEF, 1.21 fold enrichment (6-mer frequency, TF over GST control); with ETV7 it was 1.17 fold enrichment (6-mer frequency, TF over GST control); in the assay with ELF5, 1.3 fold enrichment (6-mer frequency, TF over GST control). Also, the binding signal was 1.23 fold enrichment (6-mer frequency, TF over GST control) with ETV3 and 1.25 fold enrichment (6-mer frequency, TF over GST control) in the assay with ETV6.

Take ATGTGT: the binding signal in the assay with ERF is 1.15 fold enrichment (6-mer frequency, TF over GST control); in the assay with ETV3L, 1.1 fold enrichment (6-mer frequency, TF over GST control); in the assay with ETS2, 1.17 fold enrichment (6-mer frequency, TF over GST control); with SPDEF it was 1.23 fold enrichment (6-mer frequency, TF over GST control); with ETV7, 1.09 fold enrichment (6-mer frequency, TF over GST control); with ELF5, 1.04 fold enrichment (6-mer frequency, TF over GST control). The binding signal with ETV3 was 1.01 fold enrichment (6-mer frequency, TF over GST control); with ETV6, 1.12 fold enrichment (6-mer frequency, TF over GST control).

As for CGGCAT, the binding signal with ERF is 1.09 fold enrichment (6-mer frequency, TF over GST control); with ETV3L it was 1.23 fold enrichment (6-mer frequency, TF over GST control); in the assay with ETS2, 1.17 fold enrichment (6-mer frequency, TF over GST control); with SPDEF, 1.22 fold enrichment (6-mer frequency, TF over GST control); with ETV7, 1.07 fold enrichment (6-mer frequency, TF over GST control); with ELF5 it was 1.07 fold enrichment (6-mer frequency, TF over GST control). In addition, the binding signal in the assay with ETV3 is 1.19 fold enrichment (6-mer frequency, TF over GST control); with ETV6 it was 1.21 fold enrichment (6-mer frequency, TF over GST control).

For the sequence CCAATG, the binding signal with ERF was 1.03 fold enrichment (6-mer frequency, TF over GST control); in the assay with ETV3L it was 1.11 fold enrichment (6-mer frequency, TF over GST control); in the assay with ETS2 it was 1.08 fold enrichment (6-mer frequency, TF over GST control); in the assay with SPDEF it was 1.02 fold enrichment (6-mer frequency, TF over GST control); in the assay with ETV7 it was 1.1 fold enrichment (6-mer frequency, TF over GST control); with ELF5 it was 1.05 fold enrichment (6-mer frequency, TF over GST control). The binding signal in the assay with ETV3 was 1.15 fold enrichment (6-mer frequency, TF over GST control); with ETV6, 1.14 fold enrichment (6-mer frequency, TF over GST control).

As for TGCCTA, the binding signal was 1.09 fold enrichment (6-mer frequency, TF over GST control) in the assay with ERF; 1.16 fold enrichment (6-mer frequency, TF over GST control) with ETV3L; 1.16 fold enrichment (6-mer frequency, TF over GST control) with ETS2; 1.03 fold enrichment (6-mer frequency, TF over GST control) in the assay with SPDEF; 1.01 fold enrichment (6-mer frequency, TF over GST control) in the assay with ETV7; 1 fold enrichment (6-mer frequency, TF over GST control) with ELF5. The binding signal was 1.07 fold enrichment (6-mer frequency, TF over GST control) with ETV3 and 1.07 fold enrichment (6-mer frequency, TF over GST control) with ETV6.

With TGTATA, the binding signal with ERF is 1.24 fold enrichment (6-mer frequency, TF over GST control); with ETV3L it was 1.11 fold enrichment (6-mer frequency, TF over GST control); with ETS2, 1.1 fold enrichment (6-mer frequency, TF over GST control); in the assay with SPDEF, 1.24 fold enrichment (6-mer frequency, TF over GST control); with ETV7, 1.09 fold enrichment (6-mer frequency, TF over GST control); with ELF5, 1.11 fold enrichment (6-mer frequency, TF over GST control). In addition, the binding signal with ETV3 is 1.04 fold enrichment (6-mer frequency, TF over GST control); with ETV6, 1.04 fold enrichment (6-mer frequency, TF over GST control).

The values above are taken from PMC7862700, “An all-to-all approach to the identification of sequence-specific readers for epigenetic DNA modifications on cytosine”.
